The record followed here is PubChem BioAssay (NCI).

About 83,000 compounds went through this panel and 20% of them were active in at least one assay; those are over-represented in the sample as a whole.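 Assay: single dose, 48 h. Readout: percent growth (0 = no net growth; negative = cell death). Active: <10.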 Activity calls are given as the source filed them.

In the test the test system is MDA-MB-468 breast. Description: NCI-60 one-dose screen, 48 h (100 = growth as untreated, 0 = no growth, -100 = all killed). As to conditions: 10 µM unless noted.
`O=S(=O)(NCCCNc1nccc(-c2[nH]c(-c3ccccc3)nc2-c2ccc(F)c(O)c2)n1)c1ccc(C(F)(F)F)cc1`: the growth was -8.61% (active). With `Fc1ccc2[nH]cc(-c3nc(-c4c[nH]c5ncccc45)cs3)c2c1` the figure was 34.9% (inactive); with `CN(C)c1ccc(/C=C/c2sc3ccc4ccccc4c3[n+]2C)cc1`, -86.4% (active).

As to `CCCCCCNC(=O)Oc1ccc(/C(=C(\C)c2ccccc2)c2ccc(OCCN3CCCCC3)cc2)cc1`, the growth is 64.2% (inactive). Take `Cc1ccc(C(=O)NC2c3ccccc3Oc3ccccc32)cc1`: the growth is 41.8% (inactive).

As for `CC1=CC2C(C(O)CC3(C)C2CC(C)C32OCOC23COCO3)C2(C)C/C(=C/O)C(=O)C=C12` (centres undefined), the growth is -16.2% (active). The figure for `Cc1cccc(/C=C/c2nn3c(-c4ccco4)nnc3s2)c1` is 93.9% (inactive); for `COc1ccc(-c2cc(/C=C/C(=O)c3ccc(N)cc3)[nH]n2)cc1` it is 4.1% (active).

Turning to `O=C(CN1C(=O)S/C(=C\C(Cl)=C\c2ccccc2)C1=O)NC1C=CS(=O)(=O)C1` (centres undefined), the growth was -54.5% (active). With `Cc1ccc(Nc2cc(=S)nc(N)[nH]2)cc1C` the figure was 84.8% (inactive); with `COC(=O)c1ccccc1C(=O)c1c(C)cc(C)cc1C`, 103% (inactive). With `CN1CCN(CCOc2ccc(-c3cnc4c(-c5cccc(F)c5F)cnn4c3)cc2)CC1` the figure was 94.8% (inactive); with `Cc1cc(O)c(C2=NN(c3ccc(S(N)(=O)=O)cc3)C(c3ccc(N(C)C)cc3)C2)c(C)c1Cl` (centres undefined), 91.1% (inactive). The figure for `Cc1cc2nc3cc(C)c(N)cc3[n+](-c3ccccc3)c2cc1N` is 2.5% (active); for `Cc1nn(-c2ccc(Cl)cc2)c(=O)n1CCn1cnc2ccccc21` it is 117% (inactive); for `CS(=O)(=O)Nc1cc(-c2ccc3ncnc(Nc4ccc(F)c(Cl)c4)c3c2)ccc1Cl` it is -32% (active). Regarding `C(=N/Nc1ncnc2nc[nH]c12)/c1ccccn1`, the growth was -27.3% (active).

On to `COc1cc(/C=C2\CCCC3=C2N=C2SC(C)=NN2C3c2cc(OC)c(OC)c(OC)c2)cc(OC)c1OC` (centres undefined), for which the growth is 19.8% (inactive). The figure for `CN(C)CCNC(=O)c1ccc(-c2nc3ccc4[nH]ncc4c3c3c2COCC3)cc1` is -54.5% (active).

On to `C[C@H]1[C@H](C)CC[C@]2(C(=O)OCCCC[P+](c3ccccc3)(c3ccccc3)c3ccccc3)CC[C@]3(C)C(=CC[C@@H]4[C@@]5(C)CC[C@H](OC(=O)C(Cl)Cl)C(C)(C)[C@@H]5CC[C@]43C)[C@H]12`, for which the growth was -70.3% (active).

As to `COc1cc2cc(Oc3ccc(NC(=O)c4cc(C(F)(F)F)cc(C(F)(F)F)c4)cc3)c(C)nc2cc1OC`, the growth is 22.8% (inactive).

With `CC(C)C[C@H](NC(=O)CCn1ccc2ccccc2c1=O)B(O)O`, the growth is 6.61% (active). Turning to `CCCCCCCCCCC(C)Br` (centres undefined), the growth is 111% (inactive). Turning to `COc1ccc(NC(=O)c2cc3ccccc3nc2Nc2cc(OC)c(OC)c(OC)c2)cc1`, the growth is 75.2% (inactive). As for `Clc1cccc(Cc2cn3cc(-c4ccccc4)nc3s2)c1`, the growth is 44.3% (inactive). Turning to `NC(=O)OCCn1cc(-c2nc(-c3c[nH]c4ncccc34)cs2)c2ccccc21`, the growth is 12.4% (inactive). With `FC(F)(F)c1cccc(Nc2nc(-c3ccccc3)nc3ncccc23)c1` the figure was -21.7% (active); with `Cc1cc(Br)c(N)c(Br)c1`, 98.3% (inactive); with `O=C(c1ccccc1)C1OC1c1ccc([N+](=O)[O-])cc1` (centres undefined), 29.2% (inactive). Turning to `CO[C@H]1/C=C/O[C@@]2(C)Oc3c(C)c(O)c4c(O)c(c(/C=N/N5C(C)CN(Cc6ccccc6)CC5C)c(O)c4c3C2=O)NC(=O)/C(C)=C\C=C\[C@H](C)[C@H](O)[C@@H](C)[C@@H](O)[C@@H](C)[C@H](OC(C)=O)[C@@H]1C` (some centres undefined), the growth is 65.1% (inactive). With `O=C(Nc1ncccc1OCc1ccccc1)NC1CCCCCC1` the figure was 75.5% (inactive); with `Cc1ccc(-c2nc3ccccc3c(=O)n2/N=C/c2cccc3ccccc23)cc1`, 80.9% (inactive); with `N=C(N)c1ccc(-c2ccc(-c3ccc(Cl)c(Cl)c3)s2)cc1`, -61.6% (active). As to `CCCCCN(CCCCC)CC(O)c1cc(C)c2ccc3cc(C(C)C)ccc3c2c1` (centres undefined), the growth was -71.1% (active). The figure for `COc1cc2c(c(OC)c1OC)C(=O)/C(=C/c1cc(C)c(O)c(C)c1)S2` is 5.19% (active); for `O=C(CN1CCCCC1)Nc1nc(-c2cc3ccccc3oc2=O)cs1` it is 96.3% (inactive); for `O=C(Nc1cccc(C(=O)N2CCc3ccc(Cl)cc32)c1)c1ccco1` it is -0.651% (active). The figure for `Cc1cc(NCc2cc(Nc3ccnc4cc(Cl)ccc34)ccc2F)nc(N2CCSCC2)n1` is -17.3% (active). As for `Cc1ccc(C2SCC(=O)N2Cc2ccccc2)cc1` (centres undefined), the growth is 87.3% (inactive).
